Screening data as filed in PubChem BioAssay.
CHT PAM – allosteric activators of human choline transporter CHT; CHT-expressing cells, membrane potential dye, choline EC20; active compounds read high; LV-AA mutant CHT in HEK293 cells; B-score at 10 µM; Q9GZV3; 310,000 tested, 0.49% active; AID 488977;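 active = initial fluorescence not abnormally high and integrated response B-score, plate-corrected, over 3 SD above library mean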
PREPL inhibitor – human PREPL enzyme inhibition; recombinant PREPL, fluorescence polarization activity-based probe; inhibition, % at 5.96 µM; 320,000 tested, 0.68% active; AID 2751; in the data active = inhibition above about 43%;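 note: 0% = enzyme with DMSO and 100% = wells lacking enzyme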
Target sequence (Q4J6C6 whole entry, looked up): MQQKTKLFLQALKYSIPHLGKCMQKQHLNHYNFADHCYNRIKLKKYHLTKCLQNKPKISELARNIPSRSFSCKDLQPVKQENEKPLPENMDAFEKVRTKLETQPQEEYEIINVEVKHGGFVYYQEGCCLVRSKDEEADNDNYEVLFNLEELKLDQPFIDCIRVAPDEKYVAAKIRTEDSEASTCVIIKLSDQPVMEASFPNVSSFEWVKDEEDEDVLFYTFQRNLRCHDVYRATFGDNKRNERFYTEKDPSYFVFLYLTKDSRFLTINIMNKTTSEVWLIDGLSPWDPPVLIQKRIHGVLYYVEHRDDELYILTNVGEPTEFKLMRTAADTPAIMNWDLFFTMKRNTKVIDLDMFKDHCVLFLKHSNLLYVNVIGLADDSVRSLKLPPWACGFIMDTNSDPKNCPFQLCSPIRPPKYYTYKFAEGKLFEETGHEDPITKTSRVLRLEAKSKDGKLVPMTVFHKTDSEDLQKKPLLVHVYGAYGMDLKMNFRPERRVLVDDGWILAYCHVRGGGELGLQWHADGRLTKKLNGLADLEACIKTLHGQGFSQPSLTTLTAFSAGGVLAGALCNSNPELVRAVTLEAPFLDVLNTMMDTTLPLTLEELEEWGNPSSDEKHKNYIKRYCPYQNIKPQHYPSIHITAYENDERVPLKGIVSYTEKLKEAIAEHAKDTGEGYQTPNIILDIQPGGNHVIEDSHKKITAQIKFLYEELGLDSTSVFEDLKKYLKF
ALR inh – human ALR oxidase inhibition via reduced H2O2. purified ALR, DTT oxidation, H2O2 HRP-luminol luminescence. AID 485317. inhibition, % (concentration not given with the values). P55789. 290,000 tested, 3.8% active;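 active = mean replicate inhibition above about 79%, with every replicate also reaching it, limit read from the data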
CHT inh – human CHT choline transport inhibition; Q9GZV3; CHT-expressing cells, membrane potential dye, choline response; active compounds read low; B-score at 10 µM; 310,000 tested, 0.86% active;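 active = B-score over 3 SD under the library average, and starting fluorescence ratio not unusually high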;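 note: choline stimulus applied at its EC90 after an EC20 pre-addition; B-score computed on integrated fluorescence ratio after choline addition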
AI-2 QS modul – modulators of Vibrio harveyi AI-2 quorum sensing system; Vibrio harveyi JMH597 AI-2 luminescence/OD600 ratio, 9 h; active compounds read low; strain lacks LuxN and CqsS sensors; 0 = neutral-control median; activity change, % at 7.5 µM; 300,000 tested, 0.4% active; AID 2094; in the data active = activity change below about -75%, passing the limit was not always enough;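 note: luminescence divided by OD600 gain over 9 h not by final OD600 alone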
CHT inh conf – confirmation of human choline transporter CHT inhibitors | 2,400 tested, 70% active | shares compounds with CHT inh | CHT-expressing cells, choline membrane potential dye; LV-to-AA substituted CHT, HEK293 cells | CHT activity remaining % of control (active compounds read low), % at 10 µM;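 active = choline transporter activity left, mean of duplicates at 10 µM, below buffer-only control mean minus 3 SD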;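 note: depolarization triggered by choline at its EC90 following an EC20 pre-addition; 0% = hemicholinium-3 full block and 100% = buffer-only control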
HEK293 MPD ctr – CHT inhibitor counter-screen hit in parental HEK293 cells | shares compounds with CHT inh | membrane potential dye, choline response; active = decrease or increase beyond buffer ±3SD | membrane potential ratio readout (active if shifted either direction beyond buffer ±3SD; no single direction) at 10 µM | 2,400 tested, 4% active | AID 493222;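 note: parental cells lack the transporter so any hit is non-specific; ratio is peak minus trough fluorescence over baseline after EC90 choline challenge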
An asterisk follows results filed as active; i = inactive; x = not tested or not shown. The list is not random: actives were taken first. Their share in the collection is about 5%.

SMILES | CHT PAM | PREPL inhibitor | ALR inh | CHT inh | AI-2 QS modul | CHT inh conf | HEK293 MPD ctr
CCN(CC(=O)Nc1cccc(S(=O)(=O)N(C)c2ccccc2)c1)Cc1ccccc1 | x | 4 | -1 | x | x | x | x
CCOc1ccc(/C=C/C(=O)N(CC)CC(=O)Nc2ccc3c(c2)OCCO3)cc1OCC | i | 13 | 1 | i | 13 | x | x
NNC(=O)c1ccc(CN2CCCCC2)o1 | i | -4 | 7 | -5.9* | 23 | i | i
O=C(NC1CCCCCC1)C1c2ccccc2C(=O)N1Cc1ccco1 (stereo unspecified) | i | 11 | 72 | -5.7* | 14 | i | -8.3*
Nn1c(-c2ccccc2)nc2cc(Cl)ccc2c1=O | i | -4 | -4 | -7.2* | x | i | i
CCOc1ccc(C(=O)NCC(=O)N2CCCC2)cc1 | i | -3 | 0 | i | 4 | x | x
CC(C)c1ccc(C(C)NC(=O)C2CCCC2)cc1 (stereo unspecified) | i | 15 | -9 | -5.3* | 3 | 66%* | i
S=C(NCc1ccccn1)Nc1ccc(Br)cc1Cl | i | -22 | -7 | -6.4* | 16 | 38%* | i
CCCOc1ccc(C(CC(=O)O)NC(=O)c2sc3ccccc3c2Cl)cc1 (stereo unspecified) | i | -6 | 18 | -6.8* | 23 | 25%* | i
CN(C)C(=O)N1CCN(S(=O)(=O)c2ccc3ccccc3c2)CC1 | i | 5 | -5 | -6.7* | 10 | 5.6%* | i
Cc1cc(C)c(NC(=O)c2ccc[n+](Cc3ccc([N+](=O)[O-])cc3)c2)c(C)c1 | i | 10 | -3 | -10* | -3 | 11%* | i
O=c1c2cc(Br)ccc2nc(-c2ccc(Cl)cc2)n1O | i | 4 | x | -6.1* | 18 | 41%* | i
O=C(Nc1ccc(S(=O)(=O)NCC2CCCO2)cc1)c1ccc(Cl)cc1[N+](=O)[O-] (stereo unspecified) | i | -12 | -18 | -16* | 3 | 0.4%* | i
N#C/C(C(N)=O)=c1/ccc2c(c1)N1C3=C(CCCC3)CC3CCCCC31N=2 (stereo unspecified) | i | 12 | 65 | -15* | 75 | 23%* | i
COc1cc(/C=N/Nc2ccc(Cl)cc2)ccc1OC(=O)c1cccs1 | i | 39 | -45 | i | x | x | x
Cn1c(-c2cccc(Br)c2)n[nH]c1=O | i | 9 | -11 | i | 2 | x | x
COc1cccc(C(=O)O/N=C(\N)c2ccc(C)cc2)c1 | i | -8 | 42 | i | 16 | x | x
Nc1ccc(-c2ccc(N)cc2C(F)(F)F)c(C(F)(F)F)c1 | i | -26 | -3 | -5.7* | 12 | 51%* | i
CCOCCCn1c(=S)[nH]c2cc(C(=O)N3CCN(C4CCCCC4)CC3)ccc2c1=O | i | 11 | 0 | -5.1* | 9 | 57%* | i
O=C(N/N=C/c1cccc(Oc2ccccc2)c1)c1cccc(O)c1 | i | x | -8 | -5.3* | 3 | 67%* | i
CCOc1ccc(NC(=O)Cn2nc(-c3ccccc3Cl)n(CC)c2=S)cc1 | i | -18 | -2 | i | -5 | i | i
O=C(Cc1ccccc1)Nc1ccc(NC(=O)c2ccco2)cc1 | i | -1 | -4 | i | 18 | x | x
CC1CCN(c2nc3nonc3nc2Nc2ccc(F)cc2)CC1 | i | 16 | x | -5.4* | 28 | i | i
Cc1ccccc1OCC(=O)NCCS(=O)(=O)N1CCN(c2ccc(F)cc2)CC1 | i | -15 | -5 | i | 5 | x | x
COc1ccc(C(=O)O)cc1S(=O)(=O)Nc1ccc(Oc2ccccc2)cc1 | x | 5 | -2 | x | x | x | x
SMILES | CHT PAM | PREPL inhibitor | ALR inh | CHT inh | AI-2 QS modul | CHT inh conf | HEK293 MPD ctr
Cc1ccc(S(=O)(=O)N2[C@@H](c3ccc(F)cc3)C(C(=O)O)=CC[C@H]2c2ccc(C(C)C)cc2)cc1 | i | 3 | 65 | -6.3* | x | 65%* | i
Cc1ccc(-n2c(=S)[nH]c3c(oc4ccccc43)c2=O)cc1 | i | 0 | 52 | i | 1 | x | x
COC(=O)CSc1nc2cc3c(cc2cc1C)OCO3 | i | -5 | 21 | i | 19 | x | x
Cn1c2ccccc2c2cnn(CC(=O)NCCCN3CCN(c4ccccc4F)CC3)c(=O)c21 | i | -34 | 1 | -5.5* | 25 | i | i
CCOC(=O)c1cc(CC)sc1/N=C/C1=C(O)CCCC1=O | i | -4 | 8 | i | 83 | x | x
O=C(CSc1nc2ccccc2c(=O)n1-c1ccc(F)cc1)Nc1ccc(Cl)c(S(=O)(=O)N2CCOCC2)c1 | i | 0 | -7 | i | 11 | x | x
O=C(COc1ccccc1/C=C1\SC(=O)NC1=O)Nc1ccc(F)cc1 | i | 8 | 13 | -6.9* | 29 | i | i
CC1=NN(C(=O)CSCc2ccccc2)C(O)(c2ccc(Cl)cc2)C1 (stereo unspecified) | i | -17 | 21 | -6.5* | 20 | i | i
C#CCNc1c(C)c(C)nc2ncnn12 | i | 5 | -6 | -5* | 9 | 23%* | i
Cc1cccc(N2CCN(C(=O)NCc3ccc(F)cc3)CC2)c1C | i | 5 | 1 | i | -1 | x | x
Cc1ccc(C(C)NC(=O)C2CCCC2)cc1C (stereo unspecified) | i | -1 | 6 | -5.4* | 8 | 44%* | i
COc1ccc(N2CC(C(=O)NC3CCCCC3)CC2=O)cc1 (stereo unspecified) | i | -11 | -7 | i | -3 | x | x
CCCN1CCN(CCCNC(=O)Cn2ncc3c4ccccc4n(C)c3c2=O)CC1 | i | 9 | 7 | i | 12 | x | x
CCC(NC(=O)CCc1nnc(-c2cc(C)on2)o1)C12CC3CC(CC(C3)C1)C2 (stereo unspecified) | i | 16 | -5 | -7.9* | 3 | 44%* | i
O=C(NC1CCSC1=O)c1ccc(Oc2ccc(F)cc2)nc1 (stereo unspecified) | i | -2 | -22 | i | 18 | x | x
CSCCC(=O)N1CCC(n2nccc2NC(=O)CCc2ccccc2)CC1 | i | x | -9 | i | 19 | x | x
CCCCCCn1c(N(CC)CC)nc2c1c(=O)[nH]c(=O)n2C | i | 6 | 9 | -6.4* | 11 | i | i
CCOc1ccc2ccccc2c1C1NC(=O)N(C)C(C)=C1C(=O)OCCOC (stereo unspecified) | i | 1 | -4 | i | 22 | x | x
